# Sm TGR block: S. mansoni TGR enzyme inhibition. 3% of 360,000 active. Potency, µM (series often up to 114 µM), for inactives: top-dose activity change, negative = inhibition, most hits filed as inhibitors. purified TGR, DTNB reduction, TNB absorbance 405 nm. Q962Y6; further: nearly all actives have a fitted effect of over 60% in size
#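 First, TGR (20 nM dispensed) and NADPH were mixed with compound. Second, a 15 min room-temperature incubation followed. Third, further NADPH and then DTNB were added to start the reaction. Finally, TNB absorbance was monitored kinetically.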
# AmpC inh detg: AmpC beta-lactamase inhibition with detergent present | P00811 | AmpC hydrolysis of nitrocefin, absorbance 480 nm, 0.01% Triton | Potency, µM (doses to about 114 µM), for the others: at the highest dose activity change, negative = inhibition, actives largely listed as inhibitors | 0.041% of 370,000 active;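 further: 0% = no-compound wells and -100% = no-enzyme wells; nearly all actives have a fitted effect of over 25% in size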
# Target sequence (P00811 whole entry, looked up): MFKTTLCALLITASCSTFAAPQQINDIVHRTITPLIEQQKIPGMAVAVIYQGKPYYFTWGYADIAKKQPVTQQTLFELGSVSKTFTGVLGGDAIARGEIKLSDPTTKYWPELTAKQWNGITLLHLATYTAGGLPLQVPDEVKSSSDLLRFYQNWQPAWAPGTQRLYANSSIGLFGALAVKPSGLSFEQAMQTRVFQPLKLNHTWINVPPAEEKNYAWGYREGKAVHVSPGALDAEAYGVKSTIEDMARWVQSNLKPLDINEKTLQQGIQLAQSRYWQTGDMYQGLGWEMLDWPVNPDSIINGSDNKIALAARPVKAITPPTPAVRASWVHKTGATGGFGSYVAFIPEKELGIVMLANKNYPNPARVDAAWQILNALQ
#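 AmpC (5.3 nM in the dispensed reagent) in 20 mM phosphate pH 7.0 with 0.01% (detergent screen) or 0.0001% Triton X-100 was preincubated with compounds for 15 min at room temperature. Nitrocefin was then added from an 800 uM solution, and hydrolysis was followed at 480 nm.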
# AmpC inh no detg: inhibitors of E. coli AmpC beta-lactamase without detergent | AmpC nitrocefin hydrolysis, absorbance 480 nm, 0.0001% Triton | Potency, µM (titrated, usually from 57.1 µM), inactives show at the highest dose activity change, negative = inhibition, hits mostly inhibitors | 0.52% of 330,000 active | AID 485341;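 further: plate controls were no compound for no effect and no enzyme for full effect; nearly all actives have a fitted effect of over 20% in size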
#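 AmpC (5.3 nM in the dispensed reagent) in 20 mM phosphate pH 7.0 with 0.01% (detergent screen) or 0.0001% Triton X-100 was preincubated with compounds for 15 min at room temperature. Nitrocefin was then added from an 800 uM solution, and hydrolysis was followed at 480 nm.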
# An asterisk follows results filed as active; ? = inconclusive; / = not tested or not shown; [ ] = remark or other dose. An excerpt weighted towards active compounds, which were near 3.3% of everything screened. The call rests on the fitted dose curve; in most records, active means well fitted curve in the direction sought with a large enough effect; inconclusive means small, poorly fitted or top-dose-only effect, or another doubt; inactive means no such curve, though single readings can be large; an effect the other way counts as inactive or inconclusive. Unless noted, on the % scale 0 is the no-effect control and ±100 the full control effect; potency means the concentration at half of the fitted maximal effect.
SMILES,Sm TGR block,AmpC inh detg,AmpC inh no detg
O=C1/C(=C/C=C/c2ccccc2)Oc2c1ccc(O)c2CN1CCN(CCO)CC1,40µM*,1%,89%
O=C(NCc1ccco1)c1cccs1,35µM*,3%,-10%
CCSC1=N/C(=C\c2cccnc2)C(=O)N1c1ccccc1,4%,3%,-4%
CC(=O)NC(c1ccc2ccccc2c1)c1ccc2cccnc2c1O (configuration not stated),-3%,?,-5%
CCN(CC)C(=O)Cn1c(=O)n(-c2ccc(Cl)c(Cl)c2)c(=O)c2c(C)c(C(=O)N(CC)CC)sc21,13%,-1%,/
C=CCOc1cccc(/C=C2\C(=O)N(Cc3ccc(C)cc3)C(C)=C2C(=O)OC)c1,-33%,-10%,-36%
CCOC(=O)c1nc(NCc2ccc(Cl)cc2)c2c(C)noc2n1,-1%,8%,/
O=C(CSc1ccc(Br)c2cccc(Cl)c12)Nc1ccc(S(=O)(=O)Nc2nccs2)cc1,/,2%,2.5µM*
COc1ccc(Nc2oc(COc3ccccc3OC)nc2C#N)cc1,18µM*,-11%,-54%
C#Cc1ccc([C@H]2C=C(C(=O)O)O[C@@H](OCc3ccc(CO)cc3)C2)cc1,35µM*,5%,-35%
CCCCN=Cc1c(C)[nH]n(-c2ccccc2)c1=S,0%,3%,29%
S=c1[nH]cnc2scc(-c3ccc(Cl)cc3)c12,2%,-1%,8.9µM*
O=c1c2ccccc2n2c(-c3ccccc3F)nnc2n1CCc1ccccc1,3%,3%,/
COc1ccc(-c2cc(C(F)(F)F)nc(SCCC(=O)Nc3ccc(NC(C)=O)cc3)n2)cc1,1%,6%,/
CCOc1ccc(C(C)=O)cc1N1C(=O)C2C(C1=O)C1C=CC2C12CC2 (configuration not stated),?,3%,11%
CCOc1cc(CNc2cccc3[nH]c(C)nc23)ccc1OC,-28%,?,42%
COc1ccc(OC)c(NC(=O)c2c(NCc3ccc(OC)c(OC)c3)sc3c2CCC(C)C3)c1 (configuration not stated),-1%,5%,/
COCCCNc1nc2c(c(=O)[nH]c(=O)n2C)n1CC(O)COc1ccc(Cl)cc1 (configuration not stated),9%,20%,/
Nc1ccc2oc(Cc3ccc(Cl)cc3)nc2c1,14µM*,-1%,/
Cc1ccc(NS(=O)(=O)c2ccc(CCC(=O)NCc3ccccn3)cc2)cc1,/,5%,21%
Cc1oc(/C=N/NC(=O)CN(c2ccccc2Br)S(C)(=O)=O)cc1Br,45µM*,-4%,-30%
CCc1ccc(N2C(=O)NC(=O)/C(=C\c3cc(C)n(-c4cc(C(=O)O)cc(C(=O)O)c4)c3C)C2=O)cc1,8.9µM*,0%,-18%
CNc1ccc(Br)cc(C(=O)/C=C/c2cccc(Cl)c2Cl)c1=O,2.5µM*,7%,-41%
Cc1cc(=O)oc2cc(Oc3ncccc3[N+](=O)[O-])ccc12,5%,2%,-33%
Nc1nc(C(=O)N2CCOCC2)nn1S(=O)(=O)c1ccc(Cl)cc1,0%,-14%,-14%
SMILES,Sm TGR block,AmpC inh detg,AmpC inh no detg
O=C(NCC(=O)N(Cc1cccs1)C(C(=O)NC1CCCC1)c1cccnc1)c1ccco1 (configuration not stated),?,?,-5%
CC(C)C1NC2(C(=O)c3ccccc3C2=O)C2C(=O)N(c3ccc(F)cc3)C(=O)C12 (configuration not stated),2µM*,-9%,-30%
O=C(CNC(=O)Cc1ccccc1)N=Nc1c(O)[nH]c2ccccc12,3%,-1%,-21%
COc1cccc(NC(=S)NCc2ccccc2)c1,-25%,-14%,-52%
CCOC(=O)c1c(C)[nH]c(=S)c(C#N)c1-c1ccc(Cl)cc1,-12%,-6%,28µM*
O=C(Nc1nc2n(n1)C(c1ccc(Cl)cc1)CC(c1ccc(Cl)cc1)N2)c1ccco1 (configuration not stated),5%,-4%,25%
COc1ccc(N2CCN(CCCNC(=O)c3cnn(-c4ccc(C)cc4)c3-n3cccc3)CC2)cc1,-5%,25%,/
O=C1C2ON(c3ccccc3)C(c3ccncc3)C2C(=O)N1c1ccc(Br)cc1 (configuration not stated),45µM*,?,48%
O=C(NC1=NCCS1)c1cc(-c2cccs2)nc2ccccc12,-5%,-13%,-31%
O=C(O)/C=C/C(=O)N1N=C(c2ccco2)CC1c1ccco1 (configuration not stated),?,1%,-31%
CC(C)COc1ccccc1C1CC(=O)Nc2cc3c(cc21)OCO3 (configuration not stated),4%,12%,/
O=C(O)/C=C\C(=O)Nc1ccccc1C#Cc1ccc(Br)cc1,45µM*,-5%,-19%
Cc1coc2cc3oc(=O)c(CC(=O)NCc4ccccc4)c(C)c3cc12,7%,16%,/
COc1cc(NC(=O)c2cccc(Cl)c2Cl)ccc1NC(=O)c1cc2ccccc2o1,8%,9%,/
CCCC(=O)NC1CC(=O)N(c2ccc3c(c2)OCCO3)C1 (configuration not stated),8%,1%,/
O=C(O)/C=C/C(=O)Nc1ccc(SC(F)(F)F)cc1,-14%,-11%,-9%
CCC1Sc2ccccc2N(CC(=O)NCc2ccc(C)cc2)C1=O (configuration not stated),5%,4%,/
O=C(CNC(=O)C12CC3CC(CC(C3)C1)C2)N/N=C\c1ccco1,-1%,3%,-17%
CCn1c(=O)cc(SCC(=O)NCc2ccccc2OC)c2ccccc21,7%,0%,/
CCN(c1ccccc1)c1nnc(NC(=O)Nc2ccccc2F)s1,-11%,5%,/
COc1ccc(OC)c(NC(=O)Cn2c(=O)n(Cc3ccco3)c(=O)c3cc(OC)c(OC)cc32)c1,-13%,-3%,/
COc1cccc(CNC(=O)c2ccc(NC(=O)N3CCCCc4ccccc43)cc2)c1,2%,8%,/
CCc1ccccc1NC(=O)Cn1ccn(-c2cc(C)cc(C)c2)c(=O)c1=O,-7%,-3%,/
O=C1C=CC(=O)C=C1,/,/,-4%
CCCNC(=O)CSc1nc2ccccc2nc1Cc1ccc(Cl)cc1,3%,-2%,/
SMILES,Sm TGR block,AmpC inh detg,AmpC inh no detg
O=C(CSc1nnc(CNC(=O)c2cccc(C(F)(F)F)c2)o1)NCc1ccco1,-26%,?,0%
O=C(O)CC(C(=O)O)N1C(=O)/C(=C/c2ccc(-c3nc4ccccc4s3)o2)SC1=S (configuration not stated),?,-5%,-36%
CC(=O)N1C(=O)/C(=C2\SC(=S)N(NS(=O)(=O)c3ccc(C)cc3)C2=O)c2ccccc21,2.5µM*,-5%,-45%
CCOCCCNC(=O)c1ccc(-c2nc(CS(=O)(=O)c3ccccc3)c(C)o2)cc1,?,-5%,/
COc1ccc(N2C(=O)CC(C3CCCO3)C2=O)cc1 (configuration not stated),-4%[57.1 µM],2%,-13%
Cc1ccc(OCCCC(=O)NC2CCCCC2)cc1,40µM*,0%,0%
N#Cc1ccc2c(c1)C[C@]1(c3ccsc3)Oc3c(c(=O)oc4ccccc34)C2O1,7.1µM*,-3%[22.9 µM],5µM*
CCOC(=O)C(C)Sc1ncc(OC)c(=O)[nH]1 (configuration not stated),5%,-2%,0.16µM*
COc1cc(NCCC(=O)c2cccs2)c(OC)cc1Cl,1.3µM*,?,-23%

# High-throughput results from PubChem BioAssay.
